Experimental data from PMC5540273 (PLoS ONE, 2017).

Assays:
Conditions in all cases: concentration: 1 μM,replicates: in singlicate; n = 1
MLK1 = test system: T1, MLK1
T1 construct: gene MAP3K9

MLK2 = test system: MLK2
MLK3 = test system: MLK3
MRCKA = test system: MRCKA
MRCKB = test system: T2, MRCKB
T2 construct: gene CDC42BPB

MST1R = test system: MST1R
MST1 = test system: T3, MST1
T3 construct: gene STK4

MST2 = test system: T4, MST2
T4 construct: gene STK3

MST3 = test system: T5, MST3
T5 construct: gene STK24

MST4 = test system: MST4
MTOR = test system: MTOR
MUSK = test system: MUSK
MYLK2 = test system: MYLK2
MYLK4 = test system: MYLK4
MYLK = test system: MYLK
MYO3A = test system: MYO3A
MYO3B = test system: MYO3B
NDR1 = test system: T6, NDR1
T6 construct: gene STK38

NDR2 = test system: NDR2
NEK10 = test system: NEK10
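Also: KINOMEscan kinase panel screen.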

Row | SMILES | %Inh (MLK1) | %Inh (MLK2) | %Inh (MLK3) | %Inh (MRCKA) | %Inh (MRCKB) | %Inh (MST1R) | %Inh (MST1) | %Inh (MST2) | %Inh (MST3) | %Inh (MST4) | %Inh (MTOR) | %Inh (MUSK) | %Inh (MYLK2) | %Inh (MYLK4) | %Inh (MYLK) | %Inh (MYO3A) | %Inh (MYO3B) | %Inh (NDR1) | %Inh (NDR2) | %Inh (NEK10)
1 | O=C(NCCCN1CCOC1=O)c1cnc(NCc2cc(Cl)ccc2Cl)nc1NC1CCCC1 | 8% | 4% | 23% | 4% | 18% | 26% | 27% | 35% | 14% | 0% | 19% | 11% | 0% | 6% | 14% | 0% | 16% | 31% | 0% | 13%
2 | C[C@@H](Oc1cc(-c2cnn(C3CCNCC3)c2)cnc1N)c1c(Cl)ccc(F)c1Cl | 0% | 0% | 0% | 0% | 10% |  | 56% | 0% |  | 0% | 2% | 75% | 20% | 30% | 21% | 0% | 0% | 19% | 6% | 60%
3 | NC(=O)c1cc(-c2ccccc2)cc2c(C3CCNCC3)c[nH]c12 [GSK301362] | 9% | 12% | 0% | 18% | 13% | 40% | 43% | 86% | 0% | 0% | 3% | 21% | 40% | 99% | 15% | 0% | 0% | 0% | 0% | 24%
4 | COc1ccc(C[C@@H](CN)NC(=O)c2cc(Br)c(-c3ccnc4[nH]ccc34)s2)cc1.Cl.Cl [GSK1389063] | 13% | 0% | 0% | 89% | 99.4% | 40% | 0% | 34% | 0% | 54% | 17% | 20% | 52% | 98.5% | 99.6% | 10% | 0% | 96.8% | 78% | 23%
5 | C=CC(=O)Nc1cc2c(Nc3ccc(F)c(Cl)c3)ncnc2cc1OCCCN1CCOCC1 [GW781483] | 0% | 0% | 3% | 0% | 11% | 10% | 1% | 0% | 33% | 0% | 15% | 0% | 0% | 18% | 0% | 0% | 3% | 4% | 1% | 17%
6 | Cc1ccc(-n2nc(C(C)(C)C)cc2NC(=O)Nc2ccc(OCCN3CCOCC3)c3ccccc23)cc1 [GW839464] | 6% | 22% | 1% | 8% | 49% | 0% | 0% | 33% | 11% | 0% | 19% | 0% | 0% | 0% | 3% | 0% | 15% | 5% | 2% | 0%
7 | O=C(NCCNc1ccnc(NCc2ccc(F)cc2)n1)c1cc2ccccc2s1 [GSK1379944] | 5% | 0% | 0% | 10% | 69% | 4% | 0% | 0% | 1% | 0% | 1% | 5% | 0% | 1% | 14% | 0% | 0% | 0% | 0% | 0%
8 | CCN(CC)CCCCNc1ncc2cc(-c3c(Cl)cccc3Cl)c(NC(=O)NC(C)(C)C)nc2n1 | 0% | 40% | 4% | 0% | 0% | 10% | 40% | 31% | 74% | 86% | 39% | 10% | 12% | 43% | 4% | 4% | 23% | 11% | 0% | 29%
9 | CC(C)Nc1cc(-c2ccc3c(N)n[nH]c3c2)nc(N)n1 [GSK2221681] | 10% | 0% | 9% | 0% | 0% | 13% | 0% | 0% | 0% | 0% | 9% | 0% | 23% | 37% | 18% | 0% | 0% | 10% | 0% | 13%
10 | CNC(=O)c1ccccc1Sc1ccc2c(/C=C/c3ccccn3)n[nH]c2c1 | 0% | 17% | 1% | 0% | 100% | 29% | 0% | 50% | 11% | 0% | 52% | 51% | 9% | 6% | 14% | 0% | 0% | 9% | 0% | 18%
11 | Nc1nc(Nc2ccccc2)cc(-c2ccc3c(N)n[nH]c3c2)n1 [GSK2225749] | 0% | 14% | 0% | 0% | 1% | 0% | 7% | 5% | 5% | 0% | 13% | 4% | 51% | 16% | 0% | 0% | 0% | 0% | 0% | 0%
12 | CN(C)CCOc1ccc(-c2cc(-c3c[nH]nc3-c3ccccn3)ccn2)cc1 [GW835314] | 14% | 6% | 19% | 0% | 0% | 0% | 25% | 0% | 6% | 24% | 0% | 9% | 0% | 0% | 15% | 0% | 30% | 14% | 0% | 0%
13 | CC(C)N1C(=O)Cc2cc(Nc3ncc(C(F)(F)F)c(NCc4cccc(S(C)(=O)=O)c4)n3)ccc21 | 99.7% | 90.2% | 98.8% | 0% | 0% | 0% | 0% | 35% | 23% | 0% | 0% | 15% | 0% | 0% | 10% | 0% | 3% | 35% | 0% | 0%
14 | Cc1cc2cn[nH]c2cc1-c1cccc2c(N)c(C(N)=O)nnc12 | 18% | 0% | 30% | 24% | 0% | 11% | 90.2% | 88% | 11% | 69% | 3% | 0% | 0% | 10% | 71% | 14% | 0% | 85% | 0% | 86%
